# Reference: PubChem BioAssay
# Activity calls are given as the source filed them.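 Rule for the calls, unless noted: active = NADPH fluorescence slope more negative than the mean of all samples by about 3 SD, 99.7% confidence; inactive = the rest.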
# Columns and labels:
# [1] = inhibitors of TNFa-induced NFkB p65 translocation, primary screen, imaging, HUVEC, MLSMR starter and 10KST1 sets (AID 438;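 active = inhibition above 20% together with a positive visual image hit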;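 note: compound added about 3h40 before a 20 min TNFalpha stimulation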;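 for inhibition: signal is the nuclear over cytoplasmic p65 intensity ratio per well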); details: HUVEC TNFa-induced p65 nuclear translocation; cell count: measured here: nuclei count (cytotoxicity indicator), at 2.08 µM; inhibition: at 2 µM, stronger effect = higher value, 0% TNFa-plus-vehicle, 100% no-TNFa wells
# [2] = inhibitors of mutant huntingtin aggregation, primary screen, imaging, exon1htt(103Q)mCFP cells, high-content imaging (AID 483;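 active = visual image review flags a hit and inhibition of aggregation exceeds 20%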;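 note: compound exposure lasted 3 days before fixation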;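 for nuclei count: percent of the per-plate median nuclei count of sample wells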); details: exon1htt(103Q)mCFP cell line, aggregate imaging, at 2 µM; inhibition of aggregation: stronger effect = higher value; nuclei count: measured here: cell count, toxicity
# [3] = inhibitors of E-selectin induction by TNFa, primary screen, imaging, HUVEC, immunofluorescence, MLSMR starter and 10KST1 sets (AID 487;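 active = visually confirmed hit in the image check and inhibition above 20%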;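 for inhibition: signal is fraction of cell area covered by stained E-selectin grains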;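 for nuclei count: 100% = median nuclei count of all wells on the same plate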); details: HUVEC TNFalpha-induced E-selectin immunofluorescence imaging, at 2 µM; inhibition: stronger effect = higher value; nuclei count: measured here: cell number, toxicity
# [4] = biological target: Voltage-gated potassium channel subunit beta-2 (Rattus norvegicus) (UniProt P62483); experiment: KvBeta enzyme negative modulators, primary screen, biochemical, NADPH fluorescence (AID 622;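 active = fluorescence slope higher than the sample average by over 3 SD, cut at about -0.22 in these data, passing the limit was not always enough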;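 note: slope of raw intensity against log time taken from 70 to 1610 s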); details: recombinant KvBeta, 4-cyanobenzaldehyde reduction, at 10 µM, stronger effect = higher value
# [5] = biological target: Voltage-gated potassium channel subunit beta-2 (Rattus norvegicus) (UniProt P62483); experiment: KvBeta positive modulators, primary screen, biochemical, NADPH fluorescence (AID 623); details: Recombinant KvBeta, NADPH fluorescence decrease slope, 10 min; at 10 µM; stronger effect = lower value;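 note: fluorescence intensity change per second fitted from 20 to 320 s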
# [6] = biological target: Alpha-2C adrenergic receptor (Homo sapiens) (UniProt P18825); experiment: modulators of alpha2C/GIRK thallium flux, primary screen, cell-based, HEK293 alpha2C/GIRK1/2 (AID 624;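 active = fluorescence slope after compound addition differing from the mean of all screened samples at 99.7% confidence, in either direction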;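 note: slope of fluorescence ratio to pre-addition baseline per second over 15 to 24 s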); details: thallium flux BTC fluorescence, at 10 µM, actives lie on both sides
# [7] = inhibitors of Sendai virus-induced IRF3 signaling, primary screen, TLR/RLR signaling modifier project, cell-based, Sendai virus stimulus, luciferase, 10K MLSCN set (AID 602276;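 active = inhibition at or above 50% at 10 µM; inactive = inhibition below 50%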;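 note: firefly luciferase from ISG56 promoter only with Renilla not read in this screen; 0% = Sendai virus plus DMSO and 100% = medium plus DMSO without virus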); details: HEK293 RL24 IRF3 luciferase reporter, at 10 µM, stronger effect = higher value
# [8] = inhibitors of poly I:C-induced TLR3 signaling, primary screen, cell-based, poly I:C stimulus, luciferase, 10K MLSCN set (AID 602277;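 active = inhibition of the reporter signal at or above 50%; inactive = inhibition below 50%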); details: HEK293-TLR3 RL24 IRF3 luciferase reporter, at 10 µM, stronger effect = higher value
# Chain of Alpha-2C adrenergic receptor (Homo sapiens) (P18825 whole entry, looked up): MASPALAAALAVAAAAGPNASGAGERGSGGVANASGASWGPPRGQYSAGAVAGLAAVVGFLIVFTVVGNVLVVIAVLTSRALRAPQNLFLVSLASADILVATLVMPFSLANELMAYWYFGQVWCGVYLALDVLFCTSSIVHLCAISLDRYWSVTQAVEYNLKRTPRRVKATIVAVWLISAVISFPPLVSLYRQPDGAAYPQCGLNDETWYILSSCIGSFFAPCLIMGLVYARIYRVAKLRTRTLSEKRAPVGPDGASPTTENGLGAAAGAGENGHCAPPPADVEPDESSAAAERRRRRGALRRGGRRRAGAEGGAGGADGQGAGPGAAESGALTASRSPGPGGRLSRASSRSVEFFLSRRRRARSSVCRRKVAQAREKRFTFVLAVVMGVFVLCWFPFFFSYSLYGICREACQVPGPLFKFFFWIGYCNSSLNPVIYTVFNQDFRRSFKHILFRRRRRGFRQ
# Chain of Voltage-gated potassium channel subunit beta-2 (Rattus norvegicus) (P62483 whole entry, looked up): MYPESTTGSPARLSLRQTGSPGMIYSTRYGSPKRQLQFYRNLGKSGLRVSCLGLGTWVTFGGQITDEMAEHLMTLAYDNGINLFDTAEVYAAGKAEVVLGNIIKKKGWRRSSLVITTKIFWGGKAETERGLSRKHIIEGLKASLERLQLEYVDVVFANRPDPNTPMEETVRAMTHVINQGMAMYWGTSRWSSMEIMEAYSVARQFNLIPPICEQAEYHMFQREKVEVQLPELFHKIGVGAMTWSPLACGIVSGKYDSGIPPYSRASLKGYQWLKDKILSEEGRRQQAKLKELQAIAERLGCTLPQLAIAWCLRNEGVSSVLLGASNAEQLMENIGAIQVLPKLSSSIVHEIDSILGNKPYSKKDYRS
SMILES,cell count [1],inhibition [1],inhibition of aggregation [2],nuclei count [2] [%],inhibition [3],nuclei count [3] [%],fluorescence slope [4],NADPH fluorescence slope [5],slope [6],inhibition [7],inhibition [8]
O=C(CS(=O)(=O)c1cn(Cc2ccc(Cl)cc2)c2ccccc12)N1CCCC1,654,-3.9% (inactive),-11.8% (inactive),116,13.5% (inactive),111,-0.538 (inactive),-3.5e-05 (inactive),0.00627 (inactive),15.4% (inactive),34% (inactive)
Cc1ccc(C(=O)NCc2ccc3c(c2)OCO3)cc1S(=O)(=O)N1CCCCC1,437,4.7% (inactive),-2.6% (inactive),99.9,-39.8% (inactive),113,-0.451 (inactive),4.6e-05 (inactive),0.00487 (inactive),-2.9% (inactive),-10.9% (inactive)
CS(=O)(=O)N(Cc1ccco1)CC(O)Cn1c2ccccc2c2ccccc21 (stereo not drawn),314,3.3% (inactive),3.9% (inactive),103,-16.4% (inactive),97.9,-0.388 (inactive),1.5e-05 (inactive),0.00353 (inactive),13.7% (inactive),35.1% (inactive)
CCCCC(=O)NCCNc1nc2c(c(=O)n(C)c(=O)n2C)n1Cc1ccccc1,555,-6.3% (inactive),-14.2% (inactive),105,28.6% (inactive),106,-0.615 (inactive),-5.2e-06 (inactive),0.00636 (inactive),15.2% (inactive),24.6% (inactive)
CCOCCOc1nc2c(c(=O)n(C)c(=O)n2C)n1Cc1ccc(C)cc1,830,2.3% (inactive),-33.5% (inactive),102,-35.1% (inactive),114,-0.46 (inactive),5.4e-05 (inactive),0.00568 (inactive),-11.5% (inactive),-21.6% (inactive)
CN(C)S(=O)(=O)NC(c1ccccc1)c1ccccc1,671,5.8% (inactive),3.3% (inactive),102,14.6% (inactive),99.9,-0.413 (inactive),-3.1e-05 (inactive),0.00605 (inactive),20.5% (inactive),21.8% (inactive)
O=C(NC1CCCCC1)C(c1ccccc1)N(Cc1ccco1)C(=O)Cn1cnc2ccccc21 (stereo not drawn),375,-1.6% (inactive),-19.6% (inactive),114,-70.5% (inactive),108,-0.586 (inactive),-3.7e-05 (inactive),0.00243 (inactive),9.18% (inactive),20.8% (inactive)
COc1ccc(C2=NOC(C(=O)NC3CCCCC3)C2)cc1OC (stereo not drawn),832,-14.3% (inactive),1.9% (inactive),104,-84.9% (inactive),96.1,-0.547 (inactive),-4.1e-05 (inactive),0.00464 (inactive),14.9% (inactive),20.1% (inactive)
c1ccc(CC2CCN(C(c3cccs3)c3nnnn3C3CCCC3)CC2)cc1 (stereo not drawn),743,-37.8% (inactive),7.1% (inactive),108,-31.1% (inactive),99.9,-0.558 (inactive),3.9e-05 (inactive),0.00517 (inactive),-0.349% (inactive),20.3% (inactive)
CC1=C(C(=O)N2CCCCC2)C(c2cccs2)C2=C(CCCC2=O)N1 (stereo not drawn),332,-3.9% (inactive),8.9% (inactive),95.9,-31.6% (inactive),92.4,-0.29 (inactive),-3.5e-05 (inactive),0.0061 (inactive),7.2% (inactive),6.53% (inactive)
CCNC(=O)C1CC(=O)N(Cc2ccc3c(c2)OCO3)C(=Nc2ccc(F)cc2)S1 (stereo not drawn),705,-0.8% (inactive),-38.8% (inactive),109,-83.7% (inactive),98,-0.471 (inactive),-0.000221 (inactive),0.00631 (inactive),-2.28% (inactive),16% (inactive)
CC(C)[C@H](NC(=O)OC(C)(C)C)c1nnc(SCC(=O)Nc2ccc(Br)cc2)o1,402,-6.7% (inactive),6.5% (inactive),107,-13.2% (inactive),130,-0.457 (inactive),2.2e-05 (inactive),0.00396 (inactive),2.98% (inactive),28.3% (inactive)
O=C(Nc1ccccc1)N1CCC(c2ccccc2)C1 (stereo not drawn),331,23.5% (inactive),3% (inactive),101,13.1% (inactive),103,-0.481 (inactive),-9.5e-06 (inactive),0.00694 (inactive),-49.3% (inactive),-82.3% (inactive)
Nc1nonc1N1CCCCC1,437,-8.1% (inactive),-6.7% (inactive),107,27.5% (inactive),104,-0.474 (inactive),-4.6e-05 (inactive),0.00308 (inactive),4.11% (inactive),26.3% (inactive)
O=C(NCc1ccco1)c1cccn2c(=O)c3sccc3nc12,452,-1.9% (inactive),-0.8% (inactive),96,19.6% (inactive),101,-0.112 (inactive),-7.3e-06 (inactive),0.00303 (inactive),-2.36% (inactive),-2.82% (inactive)
O=C(Oc1cc2oc(=O)c3c(c2cc1Cl)CCCC3)c1ccco1,532,-14.1% (inactive),-4.9% (inactive),101,-50.1% (inactive),148,-0.14 (inactive),-2.3e-05 (inactive),0.00588 (inactive),4.58% (inactive),7.41% (inactive)
O=C1c2ccccc2C(=O)N1CC(O)Cn1nnc2ccccc21 (stereo not drawn),480,-22.3% (inactive),-0.2% (inactive),116,-47.9% (inactive),99.5,-0.521 (inactive),-4.1e-05 (inactive),0.00496 (inactive),3.12% (inactive),4.4% (inactive)
COc1cccc(NC(=O)C2CCCN(S(=O)(=O)c3cccc4cccnc34)C2)c1 (stereo not drawn),604,-1.7% (inactive),25.4% (inactive),90.7,-62.8% (inactive),106,-0.559 (inactive),-2e-05 (inactive),0.00606 (inactive),2% (inactive),23.1% (inactive)
CC(C)C(NC(=O)c1ccco1)C(=O)NCC(c1ccco1)N1CCCCC1 (stereo not drawn),379,-22% (inactive),6.7% (inactive),99,0% (inactive),97.7,-0.588 (inactive),-2.6e-05 (inactive),0.00507 (inactive),3.26% (inactive),14.7% (inactive)
c1cncc(-c2nnc3n2N=C(c2cccs2)CS3)c1,523,4.8% (inactive),7.7% (inactive),96.4,-28.3% (inactive),107,-0.331 (inactive),5.7e-06 (inactive),0.00392 (inactive),5.28% (inactive),17.3% (inactive)
CC(NC(=O)C1CCCN(S(=O)(=O)c2cccs2)C1)c1ccccc1 (stereo not drawn),816,-1.4% (inactive),-6.6% (inactive),106,-1.1% (inactive),112,-0.583 (inactive),-4.2e-05 (inactive),0.00498 (inactive),12.2% (inactive),34.2% (inactive)
CCOC(=O)CSc1nnc2n1C(C)(C)Cc1ccccc1-2,305,-0.9% (inactive),0.5% (inactive),51.3,-102% (inactive),117,-0.384 (inactive),-8.4e-05 (inactive),0.00549 (inactive),-15.4% (inactive),-27.1% (inactive)
COc1ccc(CCNC(=O)CCN2C(=O)C3CC=CCC3C2=O)cc1OC (stereo not drawn),308,-1.1% (inactive),-8.1% (inactive),83.4,-53.4% (inactive),103,-0.605 (inactive),-1.9e-06 (inactive),0.00675 (inactive),3.55% (inactive),-2.15% (inactive)
CCCC1(C(=O)OCC)NC(c2ccc(N(C)C)cc2)C2C(=O)N(c3ccc(F)cc3)C(=O)C21 (stereo not drawn),505,-10% (inactive),30.1% (inactive),69.8,1.4% (inactive),134,-0.398 (inactive),1e-06 (inactive),0.00411 (inactive),8.99% (inactive),23.9% (inactive)
CN(C)S(=O)(=O)c1ccc(Oc2ccc(S(=O)(=O)N(C)C)cc2)cc1,273,-4.4% (inactive),-0.5% (inactive),89.3,8.2% (inactive),80.6,-0.42 (inactive),3.1e-05 (inactive),0.00921 (inactive),-5.78% (inactive),-20.3% (inactive)
COc1cccc2cc(C(=O)N3CCN(c4ccc(C)cc4C)CC3)c(=O)oc12,800,-3.4% (inactive),-43.1% (inactive),116,-30.2% (inactive),110,-0.565 (inactive),-1.5e-05 (inactive),0.00579 (inactive),-9.04% (inactive),5.89% (inactive)
CCOc1ccc(NS(=O)(=O)c2ccc(OCC(=O)N3CCCC3)cc2)cc1,422,-15.4% (inactive),43.4% (active),98.7,-56.1% (inactive),169,-0.465 (inactive),-4.2e-05 (inactive),0.00531 (inactive),8.25% (inactive),13.9% (inactive)
COc1ccc(Cn2c(-c3ccco3)nc3oc4ccccc4c(=O)c3c2=O)cc1,492,-7.6% (inactive),-68.5% (inactive),90.1,-22% (inactive),115,-0.491 (inactive),-2.1e-05 (inactive),0.00596 (inactive),-1.06% (inactive),-24.4% (inactive)
